# Screens from PubChem.
# This is a sample that favours compounds with a hit; in the whole collection about 9.3% have one here.
# SMN2 splice enh = qHTS Assay for Enhancers of SMN2 Splice Variant Expression | HEK293 SMN2-luciferase splicing reporter, luminescence, 30-36 h | Potency, µM (top dose mostly 46.1 µM), without a hit: top-dose activity change, positive = activation, hits mostly activators | 210,000 tested, 2.8% active; further: % of control where 0% means no effect; nearly all actives have a fitted effect of over 55% in size
#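 HEK293 cells carry an SMN2 minigene-luciferase reporter in which exon 7 inclusion puts luciferase in frame. Cells were seeded at 2000 cells/well, attached for 10-12 hours, then exposed to compounds for 30-36 hours at 37C before ONE-Glo luminescence.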
# FLuc counter = qHTS profiling assay for firefly luciferase inhibitor/activator using purifed enzyme and Km concentrations of substrates (counterscreen for miR-21 project); purified FLuc, Km substrates, luminescence inhibition; Potency, µM (titrated, usually from 57.5 µM), inactives show at the top dose activity change, negative = inhibition, usual class: inhibitors; 360,000 tested, 6.9% active; AID 588342, 2011;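 further: plate controls were vehicle for no effect and reference inhibitor for full effect; nearly all actives have a fitted effect of over 55% in size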
# Target sequence (P08659 whole entry, looked up): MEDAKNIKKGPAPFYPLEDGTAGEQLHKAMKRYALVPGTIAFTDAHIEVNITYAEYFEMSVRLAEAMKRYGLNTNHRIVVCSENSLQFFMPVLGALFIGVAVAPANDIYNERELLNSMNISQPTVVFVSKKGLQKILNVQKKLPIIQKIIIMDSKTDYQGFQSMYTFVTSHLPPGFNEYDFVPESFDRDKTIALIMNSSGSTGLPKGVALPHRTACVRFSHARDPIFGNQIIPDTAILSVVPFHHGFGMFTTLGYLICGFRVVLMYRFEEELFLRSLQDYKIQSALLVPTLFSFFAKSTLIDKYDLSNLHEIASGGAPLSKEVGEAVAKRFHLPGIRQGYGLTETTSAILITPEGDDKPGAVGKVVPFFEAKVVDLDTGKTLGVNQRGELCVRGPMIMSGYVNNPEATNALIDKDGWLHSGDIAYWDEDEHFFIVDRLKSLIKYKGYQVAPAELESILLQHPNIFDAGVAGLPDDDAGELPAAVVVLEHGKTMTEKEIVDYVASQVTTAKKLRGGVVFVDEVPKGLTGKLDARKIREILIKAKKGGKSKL
#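 Biochemical qHTS of compounds, final roughly 60 µM downward over six points, against 10 nM purified firefly luciferase using Km concentrations of substrates (10 uM D-luciferin, 10 uM ATP) in Tris acetate pH 7.5 buffer; luminescence output.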
# ELG1 genotox = qHTS screen for small molecules that induce genotoxicity in human embryonic kidney (HEK293T) cells expressing luciferase-tagged ELG1. HEK293T ELG1-luciferase reporter, luminescence, 16 h. 330,000 tested, 1.3% active. AID 504466, 2011. Potency, µM (titrated, usually from 46 µM), for inactives: at the highest dose activity change, positive = activation, hits mostly activators; further: % of control where 0% means no effect; nearly all actives have a fitted effect of over 60% in size
#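 Cells (2,000/well) expressing the ELG1-luciferase fusion are dosed by pin tool and kept 16 hr at 37 °C, 5% CO2. Signal comes from ONE-Glo luciferase reagent after 30 min at room temperature.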
# ELG1 repair inh = qHTS screen for small molecules that inhibit ELG1-dependent DNA repair in human embryonic kidney (HEK293T) cells expressing luciferase-tagged ELG1. AID 504467, 2011. 330,000 tested, 2.3% active. Potency, µM (doses to about 46.1 µM), without a hit: at the top dose activity change, negative = inhibition, usual class: inhibitors. HEK293T ELG1-luciferase reporter, luminescence, 16 h; DNA damage induced by 5-fluorouridine; further: on the % scale 0 is the no-effect control and ±100 the full control effect; nearly all actives have a fitted effect of over 55% in size
#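 Overnight (16 hr) co-exposure of 2,000 cells/well to 5-fluorouridine and compound at 37 °C preceded detection. Luciferase was quantified via ONE-Glo luminescence; loss of signal denotes inhibition.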
# Rab9 prom act = qHTS Assay for Rab9 Promoter Activators. Huh7 Rab9 promoter-luciferase reporter, luminescence, 24 h. Potency, µM (doses to about 9.22 µM), inactives show at the top dose activation, negative = inhibition, actives largely listed as activators. 320,000 tested, 2.8% active; further: % of control where 0% means no effect; nearly all actives have a fitted effect of over 60% in size
#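 Luminescence from Amplite-detected luciferase (10 minutes, ambient) reports Rab9 promoter activation. Before that, stable Rab9-luciferase Huh7 cells (1500/well, reduced-serum OP-MEM I plus 10% FBS) were exposed to compound for 24 hours at 37C.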
# NPC1 promoter act = qHTS Assay for NPC1 Promoter Activators | Huh7 NPC1 promoter luciferase reporter, 24 h | Potency, µM (top dose mostly 9.22 µM), for the others: at the highest dose activation, most hits filed as activators | 320,000 tested, 2.4% active | AID 485313, 2010; further: % of control where 0% means no effect; nearly all actives have a fitted effect of over 60% in size
#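 Compounds in DMSO were transferred onto Huh7 NPC1-luciferase reporter cells pre-incubated 2 h; after 24 h at 37 °C, Amplite reagent was dispensed and luminescence recorded 10 min later.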
# Starred values were filed as active, the others as inactive; ? = inconclusive; / = not tested or not shown; [ ] = another dose, or the depositor's remark. The call rests on the fitted dose curve; in most records, active means well fitted curve in the direction sought with a large enough effect; inconclusive means small, poorly fitted or top-dose-only effect, or another doubt; inactive means no such curve, though single readings can be large; an effect the other way counts as inactive or inconclusive. Potency means the concentration at half of the fitted maximal effect.
SMILES,SMN2 splice enh,FLuc counter,ELG1 genotox,ELG1 repair inh,Rab9 prom act,NPC1 promoter act
CCOC(=O)c1sc(Nc2ccccc2)nc1C,3.2%,15.1µM*,16.4µM*,?,3.98µM*,3.98µM*
CC(=O)NCCc1cc2ccc(C)c(C)c2[nH]c1=O,?,2.8%,16.8%,?,-6.1%,-1.7%
CCC(C)(C)C1CCC(=NNc2nc3ccccc3[nH]2)CC1 (stereo not given),1.3%,12µM*,2.4%,10.3%,7.4%,6.0%
COc1ccc(-c2csc(NC(=O)Cc3ccccc3)n2)cc1OC,/,?,0.8%[9.26 µM],6.2%,-1.7%,-2.7%
O=C(c1ccc(CNc2c(NC3CCCCC3)c(=O)c2=O)cc1)N1CCc2ccccc21,?,-0.1%,-4.5%,12.0%,-13.6%,-0.6%
CCN(CC)C(=O)Cn1cnc2sc(C(=O)N3CCN(Cc4ccc5c(c4)OCO5)CC3)c(C)c2c1=O,-69.5%,-6.9%,-10.0%,8.2µM*,-5.4%,-1.4%
COc1ccc(CNC(=O)c2cc(Nc3ccccc3C)nc3ccccc23)cc1,-3.1%,?,/,/,/,/
O=C(/C=C/c1ccc2c(c1)OCO2)N1CCOCC1,/,16.9µM*,11.2%,?,25.6%,19.3%
N#Cc1cnc2sc3ccccc3n2c1=N,17.0%,23.9µM*,14.1µM*,?,?,24.0%
Oc1ccc(-c2csc(Nc3ccccn3)n2)cc1O,/,9.53µM*,3.66µM*,?,-14.3%,?
COc1ccc2[nH]cc(CCN=C(NC(=O)c3cccc(Cl)c3)Nc3nc(C)cc(C)n3)c2c1,-2.5%,-0.7%,/,/,/,/
Cc1nn(-c2ccccc2)c(C)c1/C=N/NC(=O)c1cc(-c2ccccc2)n[nH]1,3.9%,?,-15.5%,?,-18.4%,-7.0%
CN1CCN(Cc2cc(Cl)c3cccnc3c2OC(=O)c2cccs2)CC1,-19.6%,3.5%,-0.5%,?,-1.7%,-1.4%
CC(C)OC(=O)CCCCCN1C(=O)CSC1=S,4.7%,3.5%,-9.8%,-0.2%,-5.1%,0.5%
Oc1ccc(/C=N/Nc2ccc(C(F)(F)F)cn2)c(O)c1,/,12µM*,?,?,12.4%,-20.9%
CCOC(=O)Cc1csc(N/N=C/c2ccccc2)n1,2.5%,15.1µM*,8.7%,?,19.8%,29.1%
Cc1cc(C)cc(NC(=O)CCc2c(C)nn(-c3ccc(N4CCCCC4)nn3)c2C)c1,/,4.78µM*,9.9%[9.26 µM],?,?,?
COc1ccc(N=Cc2nc(-c3ccccc3)oc2OC(C)=O)cc1,/,-9.6%,0.1%,?,1.8%,2.1%
C=CCn1c(NCc2ccc(OC)cc2)nc2ccccc21,/,?,8.1%,?,-0.9%,7.2%
COc1cccc(NS(=O)(=O)c2ccc(OC)c(OC)c2)c1,-23.6%,5.7%,-0.7%,?,-0.7%,2.5%
O=C(NCCc1nc2ccccc2n1CCOc1ccc(Cl)cc1)C1CCCCC1,-37.7%,-4.7%,/,/,/,/
COc1ccc2c(c1)OCC(Cc1ccc(O)c(OC)c1)C2=O (stereo not given),-2.6%,/,/,/,/,/
c1ccc(-c2nc(N3CCOCC3)cc(N3CCOCC3)n2)cc1,-6.4%,0.5%,-7.7%,14.6µM*,-11.5%,-10.7%
Cc1cccc(NC(=O)c2ccc(C3SCC(=O)N3CCc3ccccc3)cc2)c1 (stereo not given),-65.7%,1.3%,-4.1%,25.9µM*,-8.6%,-5.4%
Cc1ccc2[nH]c(C)c(CCNC(=O)c3cc4cc([N+](=O)[O-])ccc4oc3=O)c2c1,-4.3%,-0.8%,7.5%,-0.1%,-0.6%,-0.8%
SMILES,SMN2 splice enh,FLuc counter,ELG1 genotox,ELG1 repair inh,Rab9 prom act,NPC1 promoter act
COc1ccc(C(=O)Nc2cnc(NC(=O)c3cccs3)cc2C)cc1,/,16.9µM*,?,?,?,?
COc1ccc(C(O)c2nc3ccccc3s2)cc1 (stereo not given),-5.4%,-0.9%,3.1%,12.6%,0.6%,-2.4%
CCCCNC(=O)c1cccc(NC(=O)c2nsc3ccccc23)c1,/,4.78µM*,/,/,/,/
O=C(Nc1nc2ccc(SC(F)F)cc2s1)c1ccc(NS(=O)(=O)c2ccc(F)c(F)c2)cc1,-4.0%,15.1µM*,-2.8%,-22.7%,24.7%,13.4%
OCCN1CCN(C(=S)Nc2ccc(Oc3ccccc3)cc2)CC1,-0.8%,2.1%,-2.8%,-0.9%,0.9%,0.6%
CCCCCOc1ccc(C(=O)OCC(=O)Nc2cc(C)c(C)cc2[N+](=O)[O-])cc1,-14.8%,-1.3%,-1.4%,6.8%,-14.3%,-8.0%
CCOC(=O)c1sc(NC(=O)Nc2ccc(Cl)cc2)nc1C,?,2.69µM*,2.1%,?,?,3.98µM*
Cc1cc(-c2ccccc2)n2ncc(-c3ccccc3)c2n1,-51.5%,0.19µM*,0.206µM*,?,0.501µM*,2.82µM*
CCC(C)[C@H](NC(=O)N1CCCCC1)C(=O)OC (stereo not given in full),/,0.1%,0.5%,8.4%,-2.7%,-2.1%
O=C(Oc1ccccc1/C=C\C(=O)c1cc2ccccc2o1)c1cccc(F)c1,-106.5%,8.49µM*,?,?,?,23.4%
O=C(c1ccncc1)N1N=C2CCCCCC2C1(O)C(F)(F)F (stereo not given),/,-6.0%,0.2%,-28.6%,-1.9%,-0.5%
Cc1ccc(C(=O)NCCc2c[nH]c3ccccc23)c(C)c1,/,6.75µM*,9.0%,?,3.16µM*,1.58µM*
O=C(NCCN1C(=O)C2C3C=CC(C3)C2C1=O)Nc1ccccc1O (stereo not given),12.6%,-12.6%,17.4%,?,-2.1%,2.8%
CC/C(=N\Nc1ccccc1[N+](=O)[O-])c1ccc(O)cc1,/,26.9µM*,10.0%,-5.8%,0.1%,5.7%
